Results: publication PMC11574364

What was measured:
Assay in all cases: protein domain microarray probed with biotinylated miRNA; Domain array: 20 mM Tris-HCl pH 7.4, 200 mM KCl, 0.2 mM EDTA, 0.05% NP40, 2 ug/ul heparin, overnight 4 C. ORF array: PBS pH 7.0 with RNase inhibitor, 100 ng RNA; high values mean tight binding
Conditions in all cases: ssRNA
RBM12(3) = target: T1, RBM12(3) (Homo sapiens, UniProt Q9NTZ6)
T1 sequence: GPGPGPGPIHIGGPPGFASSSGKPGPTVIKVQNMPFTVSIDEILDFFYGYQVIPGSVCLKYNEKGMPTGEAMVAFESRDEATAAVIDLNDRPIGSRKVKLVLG

RBM41 = target: T2, RBM41 (Homo sapiens, UniProt Q96IZ5)
T2 sequence: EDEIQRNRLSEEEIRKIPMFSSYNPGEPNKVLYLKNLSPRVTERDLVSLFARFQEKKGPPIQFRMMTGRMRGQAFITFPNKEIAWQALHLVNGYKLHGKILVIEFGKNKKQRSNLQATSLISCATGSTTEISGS

RBM15 = target: T3, RBM15 (Homo sapiens, UniProt Q96T37)
T3 sequence: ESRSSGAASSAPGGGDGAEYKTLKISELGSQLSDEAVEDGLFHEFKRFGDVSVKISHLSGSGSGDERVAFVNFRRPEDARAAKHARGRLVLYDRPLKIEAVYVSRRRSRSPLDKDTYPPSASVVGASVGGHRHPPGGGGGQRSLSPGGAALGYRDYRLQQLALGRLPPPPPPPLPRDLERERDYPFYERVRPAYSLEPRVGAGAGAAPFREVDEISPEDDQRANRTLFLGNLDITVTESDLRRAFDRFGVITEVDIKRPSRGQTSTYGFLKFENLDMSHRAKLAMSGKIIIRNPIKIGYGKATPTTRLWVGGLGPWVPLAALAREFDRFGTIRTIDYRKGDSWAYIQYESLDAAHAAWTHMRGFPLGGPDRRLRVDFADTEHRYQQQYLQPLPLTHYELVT

ASCC1 = ASCC1 (Homo sapiens, UniProt Q8N9N2)
TDRKH(1-2) = target: T4, TDRKH(1-2) (Homo sapiens, UniProt Q9Y2W6)
T4 sequence: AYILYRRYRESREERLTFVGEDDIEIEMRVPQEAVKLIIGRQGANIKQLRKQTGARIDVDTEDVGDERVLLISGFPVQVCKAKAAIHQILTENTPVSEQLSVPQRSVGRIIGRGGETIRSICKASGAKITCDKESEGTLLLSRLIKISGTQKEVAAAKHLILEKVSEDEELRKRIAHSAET

RBMS1 = target: T5, RBMS1 (Homo sapiens, UniProt P29558)
T5 sequence: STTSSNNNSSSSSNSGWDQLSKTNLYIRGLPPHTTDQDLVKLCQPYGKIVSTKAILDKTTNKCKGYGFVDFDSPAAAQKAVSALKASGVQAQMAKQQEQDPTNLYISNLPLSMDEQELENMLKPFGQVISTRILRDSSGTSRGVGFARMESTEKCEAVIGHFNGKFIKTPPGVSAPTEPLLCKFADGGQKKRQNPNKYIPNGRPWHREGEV

RBM15B = target: T6, RBM15B (Homo sapiens, UniProt Q8NDT2)
T6 sequence: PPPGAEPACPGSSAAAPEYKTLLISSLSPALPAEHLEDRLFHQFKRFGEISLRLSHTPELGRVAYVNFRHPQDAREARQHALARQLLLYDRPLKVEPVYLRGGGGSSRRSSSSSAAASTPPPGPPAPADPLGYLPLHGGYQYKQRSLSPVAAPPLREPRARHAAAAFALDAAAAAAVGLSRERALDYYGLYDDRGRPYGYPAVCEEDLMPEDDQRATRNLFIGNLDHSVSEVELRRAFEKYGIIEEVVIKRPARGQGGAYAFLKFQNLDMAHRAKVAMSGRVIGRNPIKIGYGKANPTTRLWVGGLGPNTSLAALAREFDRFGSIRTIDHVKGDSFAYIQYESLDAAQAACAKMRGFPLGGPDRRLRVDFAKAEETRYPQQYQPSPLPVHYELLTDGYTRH

RBMY1C = RBMY1C (Homo sapiens, UniProt P0DJD4)
SF1 = target: T7, SF1 (Homo sapiens, UniProt Q15637)
T7 sequence: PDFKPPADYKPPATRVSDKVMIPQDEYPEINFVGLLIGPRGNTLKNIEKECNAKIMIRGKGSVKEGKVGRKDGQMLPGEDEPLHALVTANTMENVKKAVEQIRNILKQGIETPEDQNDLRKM

THOC4 = THOC4 (Homo sapiens, UniProt Q86V81)

Chain of ASCC1 (Q8N9N2 79-168): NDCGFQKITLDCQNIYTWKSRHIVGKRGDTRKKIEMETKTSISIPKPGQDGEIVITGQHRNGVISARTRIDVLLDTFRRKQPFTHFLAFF
Chain of RBMY1C (P0DJD4 1-110): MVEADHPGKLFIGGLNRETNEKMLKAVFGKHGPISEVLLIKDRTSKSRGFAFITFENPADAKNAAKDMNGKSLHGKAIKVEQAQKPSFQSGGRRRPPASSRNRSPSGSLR

| Sequence | binding signal (RBM12(3)) | binding signal (RBM41) | binding signal (RBM15) | binding signal (ASCC1) | binding signal (TDRKH(1-2)) | binding signal (RBMS1) | binding signal (RBM15B) | binding signal (RBMY1C) | binding signal (SF1) | binding signal (THOC4) |
| --- | --- | --- | --- | --- | --- | --- | --- | --- | --- | --- |
| UGAGGUAGUAGGUUGUGUGGUU | 44.9 ± 5.61 fluorescence intensity | 435 ± 24.3 fluorescence intensity | 501 ± 99.1 fluorescence intensity | 45.53 ± 0.0141 fluorescence intensity | 93.1 ± 19.1 fluorescence intensity | 341 ± 18.8 fluorescence intensity | 268 ± 141 fluorescence intensity | 1360 ± 26.2 fluorescence intensity | 24.25 ± 0.205 fluorescence intensity | 133 ± 30 fluorescence intensity |
| UAGCUUAUCAGACUGAUGUUGA |  |  | 134 ± 18.6 fluorescence intensity |  |  | 29.7 ± 0.537 fluorescence intensity | 30.7 ± 4.65 fluorescence intensity | 371 ± 23 fluorescence intensity |  |  |
| UGAGGUAGUAGGUUGUAUGGUU | 35.9 ± 0.728 fluorescence intensity | 350 ± 12.9 fluorescence intensity | 537 ± 29.7 fluorescence intensity | 22.5 ± 1.64 fluorescence intensity | 45.7 ± 2.46 fluorescence intensity | 316 ± 53.1 fluorescence intensity | 309 ± 16.6 fluorescence intensity | 1200 ± 27.5 fluorescence intensity | 24.7 ± 4.35 fluorescence intensity | 91.8 ± 21.8 fluorescence intensity |
| CAGUGCAAUGAUGAAAGGGCAU | 27.1 ± 4.43 fluorescence intensity | 284 ± 7.83 fluorescence intensity | 315.16 ± 0.212 fluorescence intensity |  | 40.4 ± 7.05 fluorescence intensity | 166 ± 3.01 fluorescence intensity | 128 ± 12.3 fluorescence intensity | 1150 ± 31.6 fluorescence intensity | 107.4 ± 0.728 fluorescence intensity | 40.5 ± 0.424 fluorescence intensity |
| UGAGGUAGUAGGUUGUAUAGUU |  | 45.9 ± 18.9 fluorescence intensity | 82.1 ± 15.2 fluorescence intensity |  |  | 78.2 ± 3.38 fluorescence intensity | 42.7 ± 8.55 fluorescence intensity | 643 ± 42.4 fluorescence intensity |  |  |
| AGAGGUAGUAGGUUGCAUAGUU | 26.4 ± 4.72 fluorescence intensity | 818 ± 64.1 fluorescence intensity | 525 ± 1.24 fluorescence intensity | 24.9 ± 3.57 fluorescence intensity | 29.6 ± 0.502 fluorescence intensity | 365.1 ± 1.24 fluorescence intensity | 242 ± 10.9 fluorescence intensity | 1860 ± 11.9 fluorescence intensity |  | 49.2 ± 7.5 fluorescence intensity |
